Measurements from publication PMC4336329 (PLoS ONE, 2015).
The campaign covered roughly 310,000 compounds. About 14,000 (4.5%) showed an effect of 50% or more. Effects have a minus sign here. The sample holds strong results, similar compounds and a random draw of the others, so the mix is not that of the screen.

Target: human ether-à-go-go-related gene (hERG) potassium channel (human, UniProt Q12809)
Assay: primary screen, population patch clamp on CHO cells stably expressing hERG; higher = less effect of the substance
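Note: peak tail current of the secondary pulse compared with the same well before compound.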

human ether-à-go-go-related gene (hERG) potassium channel, sequence (Q12809 whole entry, looked up): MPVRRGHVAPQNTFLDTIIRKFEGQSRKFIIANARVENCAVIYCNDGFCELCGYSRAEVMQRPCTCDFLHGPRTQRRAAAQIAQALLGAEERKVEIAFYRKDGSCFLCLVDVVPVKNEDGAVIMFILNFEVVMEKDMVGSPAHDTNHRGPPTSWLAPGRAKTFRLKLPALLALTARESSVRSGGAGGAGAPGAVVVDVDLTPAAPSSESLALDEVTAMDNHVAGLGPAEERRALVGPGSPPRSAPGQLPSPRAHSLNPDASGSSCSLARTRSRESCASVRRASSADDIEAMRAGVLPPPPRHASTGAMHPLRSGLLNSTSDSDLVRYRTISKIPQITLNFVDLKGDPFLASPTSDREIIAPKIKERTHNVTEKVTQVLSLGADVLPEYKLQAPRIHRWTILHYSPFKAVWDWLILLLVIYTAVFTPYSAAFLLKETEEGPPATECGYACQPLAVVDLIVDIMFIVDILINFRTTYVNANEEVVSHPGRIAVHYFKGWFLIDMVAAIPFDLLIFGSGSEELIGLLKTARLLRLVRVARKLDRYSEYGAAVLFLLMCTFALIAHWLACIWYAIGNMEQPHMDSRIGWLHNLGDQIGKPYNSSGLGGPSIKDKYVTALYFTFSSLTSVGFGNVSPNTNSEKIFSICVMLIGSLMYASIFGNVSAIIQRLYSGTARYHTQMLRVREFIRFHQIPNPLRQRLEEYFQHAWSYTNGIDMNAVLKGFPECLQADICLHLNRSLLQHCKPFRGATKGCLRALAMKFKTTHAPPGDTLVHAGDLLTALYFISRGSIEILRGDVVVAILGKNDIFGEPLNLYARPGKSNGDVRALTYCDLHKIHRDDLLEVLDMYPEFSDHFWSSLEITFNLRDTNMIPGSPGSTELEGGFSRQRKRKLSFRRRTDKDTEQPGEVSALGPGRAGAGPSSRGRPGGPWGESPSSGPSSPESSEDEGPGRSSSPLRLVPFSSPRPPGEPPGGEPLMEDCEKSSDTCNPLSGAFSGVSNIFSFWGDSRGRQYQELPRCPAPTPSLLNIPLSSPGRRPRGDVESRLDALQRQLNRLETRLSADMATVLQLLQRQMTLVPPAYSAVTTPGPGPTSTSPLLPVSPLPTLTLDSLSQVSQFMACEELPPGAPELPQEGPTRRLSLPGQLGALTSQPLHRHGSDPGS

Compound | hERG current change (%, negative = inhibition) at 10uM [%]
COc1ccc(S(=O)(=O)N2CCC(C(=O)NCCC3=CCCCC3)CC2)cc1OC | -23.5
CC(=O)O[C@@H]1C[C@H]2C(C)(C)C(=O)C=C[C@]2(C)[C@H]2CC[C@@]3(C)[C@H](c4ccoc4)OC(=O)[C@H]4O[C@]43[C@@]21C | -43.1
CCOc1ccc(NC(=O)CN2CCN(CC(=O)c3ccc(OC)c(OC)c3)CC2)cc1 | -84.4
O=C(COC(=O)C1CC(=O)N(CCc2ccccc2)C1)c1ccc[nH]1 (centres unmarked) | -41.8
CCc1cc(=O)oc2c(C)c(OCC(=O)NCCN3CCOCC3)ccc12 | -0.348
Cc1ccc(S(=O)(=O)N(C)c2nc3ccccc3n3c(C(C)C)nnc23)cc1 | -28.1
Cc1ccc(NC(=O)N(Cc2cccnc2)Cc2ccco2)cc1C | -27.2
O=C(NCc1ccccc1CN1CCCC1)c1cccc(N2CCCC2=O)c1 | -3.11
CC(C)[C@H](NC(=O)c1ccccc1F)C(=O)Nc1ccc2c(c1)OCO2 | 5.82
COc1ccc(NCc2ccc([N+](=O)[O-])s2)cc1 | -13.6
COc1cccc(C(=O)NCCN2CCN(c3ccc(Cl)cc3)CC2)c1 | -49.8
COc1cccc(CC(=O)OC(C)C(=O)NCc2ccc3c(c2)OCO3)c1 (centres unmarked) | -3.97
C=CCn1c(SCC(=O)Nc2cc(C)ccc2C)nnc1-c1cnccn1 | -14.4
COC(=O)Cc1ccc(NC(=O)c2ccc3c(c2)C(=O)N(Cc2cccnc2)C3=O)cc1 | 5.83
O=c1oc2ccccc2c(N2CCCCC2)c1CN1CCCC1 | -54.4
CC(C)(C)S(=O)(=O)/C(C#N)=N/Nc1ccc(C#N)cc1 | 22.1
CN(C)CCNC(=O)CN1C(=O)CSc2ccc(S(=O)(=O)N3CCCCC3)cc21 | 12.5
Cc1ccccc1OCCOC(=O)c1nc2nccc(C)n2n1 | -14.1
O=c1cc(CN2CCN(Cc3ccccc3)CC2)c2ccc(O)cc2o1 | -76.8
COc1ccc(S(=O)(=O)N2CCN(c3cc(-c4ccccc4)nc4ncnn34)CC2)cc1 | -53.3
COCCCNC(=O)c1cc(C(=O)c2ccccc2Br)c[nH]1 | 15.1
O=C(Cc1ccccc1)NCCC1=CCCCC1 | 9.32
CC(C)c1ccc(OCC(O)CN2CCCC2)cc1.Cl (centres unmarked) | -11.1

Compound | hERG current change (%, negative = inhibition) at 10uM [%]
CC(C)(C)[C@H]1C=C(C(=O)N2CCN(Cc3ccc4c(c3)OCO4)CC2)O[C@@H](OCCCCO)C1 | -23.4
O=C(Cc1cccs1)Nc1cc(S(=O)(=O)N2CCCCC2)ccc1Cl | -0.378
COc1cc(C(=O)N(C)CCOc2ccc(C)cc2)ccc1OC1CCN(C(C)=O)CC1 | 8.41
Cc1oc(-c2ccccc2F)nc1CS(=O)(=O)CC(=O)NCc1ccco1 | -27.3
Cc1ccc(CN2CCC(CNC(=O)C3CCCN(c4ncnc5c4nc4n5CCCCC4)C3)CC2)cc1 (centres unmarked) | -45
CCOc1ccc(C(=O)Nc2c3c(nn2-c2ccc(F)cc2)CS(=O)C3)cc1 (centres unmarked) | -1.14
CCN(CC)CCCn1c2c(c(SCC(=O)N3CCCc4ccccc43)nc1=O)CCC2 | -22.9
NC(=O)c1ccc(NC(=O)CSc2nnc(-c3ccccn3)n2N)cc1 | 17.1
Cc1cccc(N(CC(=O)NCCSCc2ccccc2)S(C)(=O)=O)c1C | -17.4
O=C1c2ccc(Cl)cc2S(=O)(=O)c2cccc(C(=O)N3CCN(c4ccc(Cl)cn4)CC3)c21 | -39.9
COc1ccc(NC(=S)N2CCCC(c3nc4ccc(C)cc4[nH]3)C2)cc1 (centres unmarked) | -10.5
Nc1ccc2sc(N)nc2c1 | 12.2
CC(CC(=O)NC1CCCCC1)S(=O)(=O)c1ccc2c(c1)CCN2C(=O)C1CC1 (centres unmarked) | 28.2
CN(CC(=O)Nc1ccccc1Br)C(=O)CCc1nc2ccccc2c(=O)[nH]1 | -15.8
CCC(C)Sc1nc2c(c(=O)[nH]c(=O)n2C)n1C (centres unmarked) | -4.04
CN(CC(=O)Nc1ccc(Cl)cc1)C1CCCCC1 | -10
COc1ccc(-n2cc(CNCCCN3CCCC3=O)c(-c3ccccc3Cl)n2)cc1 | -60.9
Cc1nc(C)c(-c2ccc(SCc3ccccc3F)nn2)s1 | 4.94
O=C(c1cc(-c2ccccc2)on1)N1CCN(Cc2ccc3c(c2)OCO3)CC1 | -50.1
O=C(Nc1ccc(Cl)cc1)c1ccc2c(=O)n3c(nc2c1)CCCCC3 | -32.5
COc1ccc(CN2CCc3c([nH]c4ccccc34)C2)cc1Br | -45.9
CC1(C)CC(=O)C(C=NCCN2CCN(C(=S)Nc3ccc(F)cc3)CC2)=C(O)C1 | -27.8
COc1ccc(C(=O)NNC(=O)COc2ccc(Cl)cc2C)cc1S(=O)(=O)N1CCOCC1 | -77.1

Compound | hERG current change (%, negative = inhibition) at 10uM [%]
CCc1nc2c(c(=O)c3ccccc3n2C)c(=O)n1C1CCCCCC1 | -1.73
CCOc1ccc(CCNC(=O)COC(=O)Cc2ccc(F)cc2)cc1OCC | -26.6
CCN1C(=O)c2cccc3c(S(=O)(=O)N(C(=O)c4ccncc4)c4ccc(OC)cc4)ccc1c23 | -7.51
O=C(CN1CCN(c2ccccc2F)CC1)NCc1ccccc1 | -0.288
O=S(=O)(NC1CCCC1)c1cccc(S(=O)(=O)N2CCC(n3nnc4ccccc43)CC2)c1 | -26
COC(=O)c1ccc(/C=C/c2c(-c3ccc(OC)cc3)oc3ccccc23)cc1 | 7.39
NC(=O)C1CCN(c2oc(-c3ccccc3)nc2S(=O)(=O)c2ccc(Br)cc2)CC1 | -55.9
O=S(=O)(c1ccc(F)cc1)N1CCN(c2nc(-c3ccc(F)cc3)cs2)CC1 | -8.44
CCc1nc(SCC(=O)NCc2ccco2)c2c(=O)n(C)c(=O)n(C)c2n1 | -0.832
CCn1c(=O)cc(OCC(=O)NCCCN2CCN(c3cccc(Cl)c3)CC2)c2ccccc21 | -61.1
CC(=O)c1ccc(C(=O)Nc2nnc(-c3ccc(Cl)cc3)o2)cc1 | 4.1
COc1ccc(C(=O)C2CCCN(C3CSCCSC3)C2)c(OC)c1 (centres unmarked) | -43.6
COc1cc(/C=N/Nc2ncc(C(F)(F)F)cc2Cl)cc(OC)c1O | -64.8
OCCC1CN(C2CCN(c3ccccc3F)CC2)CCN1Cc1ccccc1 (centres unmarked) | -61.8
COc1ccc(OC)c(NC(=S)NCc2cccnc2)c1 | 8.59
N#Cc1nc(-c2ccc(F)cc2)oc1NCCCn1ccnc1 | -49.3
O=C(Nc1c2c(nn1-c1ccccc1)CS(=O)(=O)C2)c1ccccc1C(F)(F)F | 14.3
CCCc1c(-c2ccc(O)cc2)nn(-c2ccc(O)cc2)c1-c1ccc(O)cc1 | 12.6
CCn1ccnc1CN(C)Cc1cn(-c2ccc(C)cc2)nc1-c1cccc(C)c1 | -28.1
CN(C(=O)C1CCCN(c2ncnc3c2nc2n3CCCCC2)C1)c1cccc(Cl)c1 (centres unmarked) | -45.9
CCc1nc(Nc2ccc(O)cc2)c2oc3ccccc3c2n1.Cl | -13.6
Cc1ccc(NC(=O)N(C2=NCC(C)S2)c2ccccc2)cc1 (centres unmarked) | 16.3
CC1CCC[C@H](O)CCCCCc2cc(O)cc(O)c2C(=O)O1 (some centres unmarked) | 5.64

Compound | hERG current change (%, negative = inhibition) at 10uM [%]
Cn1c(SCc2ccc(Br)cc2)nnc1-c1ccccn1 | -19.4
COc1ccc(OC)c(NC(=O)C2CCN(c3cc(-c4ccccc4)nc4ncnn34)CC2)c1 | -10.8
O=C(c1ccco1)N1CCCC(c2nc3c(nnn3Cc3ccc(Cl)cc3Cl)c(=O)[nH]2)C1 (centres unmarked) | -36.1
Cn1cnc([N+](=O)[O-])c1Sc1ccc(Br)cc1 | -20
O=C(c1ccco1)N1CCN(C(=O)c2cc(-c3ccccc3F)no2)CC1 | -15.8
COC(=O)c1cc(S(=O)(=O)NCc2cccs2)c[nH]1 | 19.1
COc1cccc(C(C(=O)NCC2CCCO2)N(C(=O)Cn2nnc3ccccc32)c2ccc(NC(C)=O)cc2)c1OC (centres unmarked) | 6.49
CC1CCCC(C)N1C(=O)CN1C(=O)c2ccccc2S1(=O)=O (centres unmarked) | 3.3
CCOC(=O)C1CCN(C(=O)Cc2ccc(-c3ccccc3)cc2)CC1 | -57.7
COc1ccc(N(CC(=O)NCc2cccnc2)S(=O)(=O)c2ccc(C)c([N+](=O)[O-])c2)cc1 | -36.6
Cn1c(SCc2nc(-c3ccc(Cl)cc3)no2)nnc1-c1ccccc1 | -22.5
OCC1(CCOc2ccccc2)CCN(Cc2ccccc2OC(F)F)CC1 | -72.5
CN1CCN(S(=O)(=O)c2cccc(C(=O)N(Cc3nnc(-c4ccc(Cl)cc4)o3)C3CC3)c2)CC1 | -49.3
Cc1ccc(-c2csc(NC(CO)c3nc4ccccc4n3CCOCCO)n2)cc1 (centres unmarked) | -47.3
COc1ccc(C2=Nn3c(nnc3-c3ccccc3)SC2)cc1OC | 7.08
COc1ccc(/C=N/NC(=O)c2nn(C)cc2Br)cc1CSCc1ccco1 | -50.6
CC(C(=O)NCCc1ccccc1)N1c2cccc3cccc(c23)S1(=O)=O (centres unmarked) | -21.2
C=C(C)C(=O)N1CC2(CC(c3cccc(NC(=O)/C(C)=C\C)c3)=NO2)C[C@H]1C(N)=O (some centres unmarked) | 2.26
Cc1c(OCC(=O)NCCCn2ccnc2)ccc2c3c(c(=O)oc12)CCC3 | -26.7
O=C(/C=C/N1CCN(Cc2ccccc2)CC1)C(F)(F)F | 4.36
O=C(O)Cn1c(=O)c2c3c(sc2n(Cc2ccc(F)cc2)c1=O)CCCC3 | 17.9
Cc1ccc(NC(=O)CSCC(=O)NC2(C)CCS(=O)(=O)C2)cc1 (centres unmarked) | 5.44
Cc1ccc(-n2c(SCC(=O)NCc3ccco3)nnc2-c2cccnc2)cc1 | -60.8
